In the library only some 7.5% were active in any assay of this set; here they are far more common.
NPC1 promoter act: activators of NPC1 promoter | AID 485313 | Potency, µM (series often up to 9.22 µM), for inactives: at the highest dose activation, actives largely listed as activators | hit rate 2.4% among 320,000 | Huh7 NPC1 promoter luciferase reporter, 24 h; further: % of control where 0% means no effect; nearly all actives have a fitted effect of over 60% in size
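Readout is luciferase luminescence, reflecting NPC1 promoter activation in stably transfected Huh7 cells after 24 h compound exposure at 37 °C in reduced-serum medium with 10% FBS.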
Luc counter: counter-screen: inhibitors of Kinase-Glo firefly luciferase. Potency, µM (top dose mostly 38.3 µM), without a hit: at the highest dose activity change, negative = inhibition, hits mostly inhibitors. hit rate 0.28% among 200,000. AID 1379. Q27757. Kinase-Glo luciferase, ATP luminescence, 8 min; further: on the % scale 0 is the no-effect control and ±100 the full control effect; nearly all actives have a fitted effect of over 60% in size
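Luminescence was the read-out, taken after 8-minute incubation at ambient temperature. Luciferase turned over luciferin with 10 uM ATP in imidazole pH 7.2 buffer containing KCl, MgCl2, Tween 20 and BSA.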
SMN2 splice enh: increases expression of the SMN2 splice variant; HEK293 SMN2-luciferase splicing reporter, luminescence, 30-36 h; Potency, µM (series often up to 46.1 µM), for inactives: at the top dose activity change, positive = activation, actives largely listed as activators; hit rate 2.8% among 210,000; further: % of control where 0% means no effect; nearly all actives have a fitted effect of over 55% in size
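HEK293 cells carry an SMN2 minigene-luciferase reporter in which exon 7 inclusion puts luciferase in frame. Cells were seeded at 2000 cells/well, attached for 10-12 hours, then exposed to compounds for 30-36 hours at 37C before ONE-Glo luminescence.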
FLuc modulator: counter-screen for miR-21 project: firefly luciferase inhibitors or activators; P08659; purified FLuc, Km substrates, luminescence inhibition; Potency, µM (series often up to 57.5 µM), without a hit: top-dose activity change, negative = inhibition, most hits filed as inhibitors; hit rate 6.9% among 360,000; AID 588342;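 further: plate controls were vehicle for no effect and reference inhibitor for full effect; nearly all actives have a fitted effect of over 55% in size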
Target sequence (P08659 whole entry, looked up): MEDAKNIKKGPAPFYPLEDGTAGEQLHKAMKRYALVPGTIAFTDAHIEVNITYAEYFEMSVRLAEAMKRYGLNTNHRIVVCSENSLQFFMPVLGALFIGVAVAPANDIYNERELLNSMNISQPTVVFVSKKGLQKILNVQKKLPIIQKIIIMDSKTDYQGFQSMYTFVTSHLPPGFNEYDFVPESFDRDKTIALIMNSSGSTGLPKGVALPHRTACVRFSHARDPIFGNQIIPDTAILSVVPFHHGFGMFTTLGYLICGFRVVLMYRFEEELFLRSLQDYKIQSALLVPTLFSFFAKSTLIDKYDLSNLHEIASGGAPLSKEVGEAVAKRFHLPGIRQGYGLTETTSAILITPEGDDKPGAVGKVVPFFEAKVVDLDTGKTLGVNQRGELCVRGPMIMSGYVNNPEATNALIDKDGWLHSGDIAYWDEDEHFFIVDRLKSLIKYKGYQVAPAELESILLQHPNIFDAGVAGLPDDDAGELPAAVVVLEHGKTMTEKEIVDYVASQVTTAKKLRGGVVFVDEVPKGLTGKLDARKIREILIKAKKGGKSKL
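Biochemical qHTS of compounds, final roughly 60 µM downward over six points, against 10 nM purified firefly luciferase using Km concentrations of substrates (10 uM D-luciferin, 10 uM ATP) in Tris acetate pH 7.5 buffer; luminescence output.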
Rab9 promoter act: activators of Rab9 promoter | Huh7 Rab9 promoter-luciferase reporter, luminescence, 24 h | Potency, µM (doses to about 9.22 µM), without a hit: at the top dose activation, negative = inhibition, usual class: activators | hit rate 2.8% among 320,000; further: % of control where 0% means no effect; nearly all actives have a fitted effect of over 60% in size
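Huh7 reporter line, Rab9 promoter upstream of luciferase. Compound exposure 24 h at 37 °C in reduced-serum medium with 10% FBS. Read-out: luminescence.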
ELG1 genotoxic: induces genotoxicity in HEK293T cells with luciferase-tagged ELG1; HEK293T ELG1-luciferase reporter, luminescence, 16 h; Potency, µM (titrated, usually from 46 µM), for inactives: at the top dose activity change, positive = activation, usual class: activators; hit rate 1.3% among 330,000; AID 504466; further: % of control where 0% means no effect; nearly all actives have a fitted effect of over 60% in size
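Step 1: seed 2,000 HEK293T ELG1-luciferase cells per well. Step 2: add compound or DMSO, incubate 16 hr at 37 °C. Step 3: ONE-Glo, 30 min at room temperature, read luminescence.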
Numbers without * were called inactive; ? = inconclusive; . = no result shown; [ ] = dose if it differs, or a comment. The call rests on the fitted dose curve; in most records, active means well fitted curve in the direction sought with a large enough effect; inconclusive means small, poorly fitted or top-dose-only effect, or another doubt; inactive means no such curve, though single readings can be large; an effect the other way counts as inactive or inconclusive. Potency means the concentration at half of the fitted maximal effect.

SMILES	NPC1 promoter act	Luc counter	SMN2 splice enh	FLuc modulator	Rab9 promoter act	ELG1 genotoxic
CC(C)(C)Cn1nc(-c2ccc(Cl)cc2)c2c(N)ncnc21	.	0%	.	.	.	.
CC(NC(=O)c1cc2ccccc2o1)c1ccccc1 (stereo not drawn)	0%	0%	.	-10%	-12%	-3%
CCN(CC)C(=O)c1sc(NC(=O)c2cccc([N+](=O)[O-])c2)c(C#N)c1C	1%	0%	-95%	24µM*	2%	-9%
COc1ccc(CSC2=C(C#N)C(=O)NC3(CCCCC3)S2)cc1	.	-3%[7.66 µM]	-4%[9.22 µM]	.	.	.
CC1CCCN(C(=O)CSc2nc3ccccc3o2)C1 (stereo not drawn)	2.5µM*	-4%	19%	17µM*	3.2µM*	?
Cc1ccc(-n2c(=O)[nH]c3ncccc3c2=O)cc1	-1%	1%	.	1%	-12%	1%
O=C(Nc1ccc(-c2cn3ccsc3n2)cc1)C1CCCC1	4µM*	11µM*	?	1.3µM*	3.2µM*	1.8µM*
CCOC(=O)c1cnc2c(ccc3ccccc32)c1NCCCN(C)C	-4%	.	.	7.6µM*	5%	?
CCc1cc2c(=O)n(CC(C)C)cnc2s1	?	-2%	14µM*	?	?	-1%
COc1ccc(C(=O)CSc2nc(C)cc(=O)[nH]2)cc1	1%	-1%	16%	-1%	1%	4%
CCC(=O)N1CCc2cc(Br)cc(S(=O)(=O)NCCc3ccc(OC)c(OC)c3)c21	.	.	2%	-2%	.	.
CCCOc1ncnc2c1sc1nc3c(cc12)COC(C)(C)C3	30%	1%	.	?	?	?
Cc1ccccc1CSc1ncc(CO)n1Cc1ccc(F)cc1	.	.	.	-7%	.	.
O=C(NCCOc1ccccc1F)c1cc(F)c(F)cc1Cl	0.71µM*	-6%	2µM*	3µM*	1.4µM*	?
Cc1ccc(NCc2nnc(SCC(=O)NNC(=O)Cc3ccccc3)n2C)cc1	-5%	.	.	-2%	-11%	-2%
Cc1ccc(-n2nc3ccc(N)cc3n2)cc1C	1.6µM*	.	.	0.48µM*	0.5µM*	0.92µM*
O=C(O)c1ccc2c(c1)C(=O)N([C@H](Cc1ccc(C(F)(F)F)cc1)C(=O)O)C2=O	-1%	.	.	2%	3%	.
CCOc1ccc(-c2nnn(CC(=O)N3CCCC(C)C3)n2)cc1 (stereo not drawn)	-8%	4%	-9%	?	-7%	-4%
COc1ccc(OC)c(NC(=O)CCC(=O)Nc2nnc(C(C)C)s2)c1	-3%	.	.	1%	-1%	1%
COc1ccc(NC(=O)CN(C)C(=O)CNC(=O)c2ccc3ccccc3c2)cc1	26%	.	.	24µM*	?	14%
COc1ccc(N/N=C(/N=Nc2nc(C)cc(=O)[nH]2)c2ccccc2)cc1	?	8.9µM*	-62%	4.3µM*	-9%	2.6µM*
COc1ccc(NC(=O)CN(c2ccc(OC)c(Cl)c2)S(=O)(=O)c2ccccc2)c(OC)c1	-4%	.	.	-2%	0%	-1%
Cc1cc(Cl)cc2sc(NC(=O)C3CC3)nc12	14%	.	.	1%	4%	-1%
O=C1CN(c2nc(-c3cccnc3)nc3sc4c(c23)CCCC4)CCN1	0%	7%	?	?	-3%	-2%
Cc1cc(OCC(O)CN2CCN(c3ccccn3)CC2)cc(C)c1Cl (stereo not drawn)	-5%	.	.	6%	-3%	0%
SMILES	NPC1 promoter act	Luc counter	SMN2 splice enh	FLuc modulator	Rab9 promoter act	ELG1 genotoxic
CCN(C(=O)COC(=O)c1ccc(S(=O)(=O)N2CCCc3ccccc32)cc1)C1CCS(=O)(=O)C1 (stereo not drawn)	-1%	1%	6%	1%	0%	1%
CSc1ccc(C2c3c(oc4cc(C)cc(C)c4c3=O)C(=O)N2CCO)cc1 (stereo not drawn)	.	.	-6%	-16%	.	.
COc1ccc(CCC(=O)Nc2nc3ccccc3[nH]2)cc1	3.5µM*	-1%	-1%	?	2.2µM*	?
CCOc1ccc2nc(N3CCCC(C(=O)N4CCN(CC)CC4)C3)sc2c1 (stereo not drawn)	?	0%	?	21µM*	?	13%
Cc1csc(SCC(=O)c2cc(C)n(Cc3cccs3)c2C)n1	?	-2%	-62%	0.17µM*	0.32µM*	?
COc1ccccc1/C=C/C(=O)OCC(=O)N1c2ccccc2CC1C (stereo not drawn)	-4%	.	.	-3%	1%	1%
CC1CCN(C(=O)CSc2nnc(-c3ccco3)o2)CC1	2%	12%	-7%	-14%	-7%	12%
CNc1nc(NCc2ccccc2)nc(N)c1[N+](=O)[O-]	-2%	.	.	6%	-1%	18µM*
Cc1ccccc1OCC(=O)Nc1ccncc1	-6%	.	.	?	-4%	2%
CCN(CC(=O)Nc1c(F)cccc1F)C(=O)c1ccc2c(c1)S(=O)(=O)N=C1CCCCCN12	-1%	.	.	4%	-1%	4%
O=C(CSC1=NS(=O)(=O)c2cc(F)ccc2N1)NCc1ccc(F)cc1	-2%	.	.	-13%	1%	1%
Cc1ccc(N=C(N)N=C(N)N)c(C)c1	2%	.	.	-1%	-2%	-1%
O=C1/C(=C/c2ccccc2[N+](=O)[O-])COc2ccccc21	-23%	-1%	-86%	17µM*	-15%	-21%
CCOc1ccc2nc(N3CCN(C(=O)CS(=O)(=O)c4ccc(F)cc4)CC3)sc2c1	.	.	.	3µM*	.	.
CN(C)c1ccc(-c2nc3cc(N)ccc3o2)cc1	0.32µM*	.	.	0.19µM*	0.32µM*	0.52µM*
O=c1oc2cc(OCc3c(F)cccc3Cl)ccc2cc1-c1ccccn1	0%	1%	-27%	1%	-1%	1%
Cc1occc1C(=O)N/N=C/c1cccs1	?	?	25%	?	?	11%
O=C(COC(=O)c1cc(=O)[nH]c2ccccc12)c1ccc(Br)cc1	14%	.	.	?	-6%	11%
Cc1ccnc(NC(=O)CSc2ccc3c(c2)OCCO3)c1	18%	.	.	?	5%	18µM*
O=C(/C=C/c1ccc(F)cc1)NCCC1=CCCCC1	?	5%	?	15µM*	?	13%
COc1ccc(C(=O)Nc2nc3ccccc3[nH]2)cc1S(=O)(=O)N1CCCC1	3%	-4%	18%	?	-2%	3%
O=C1C(C2=C(O)c3ccccc3C2=O)=Nc2ccccc21	-19%	11µM*	-11%	1.9µM*	-28%	-3%
COc1cc(/C=N/NC(=O)Cn2nnc3ccccc32)ccc1O	-3%	-2%	10%	-6%	11%	0%
O=C(O)CN1C(=O)/C(=C/c2cccc(Cl)c2)Oc2ccccc21	-5%	.	.	13µM*	3%	-1%

Screens: PubChem BioAssay, National Center for Advancing Translational Sciences (NCATS)
